The text below walks through data of PubChem BioAssay (NCI).

Compounds without any hit were thinned out: in the full panel of roughly 83,000, 20% have a hit.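 Cells were grown in 96-well plates and exposed to the test compound at a single concentration for 48 hours; results are reported as percent growth, with values below 10 considered active.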 The source made the active and inactive calls.

This test has as its system UACC-62 melanoma. The test is described as follows: NCI-60 one-dose screen, 48 h (100 = growth as untreated, 0 = no growth, -100 = all killed). Conditions: 10 µM unless noted.
Consider `Cc1ccc(S(=O)(=O)c2nc(S(=O)(=O)c3ccc(C)cc3)c(Cl)s2)cc1`, for which the growth is 39.7% (inactive).
To `CCCCSc1nc(Nc2ccc(C(C)=O)cc2)c(C#N)c(-c2ccc(OC)cc2)n1` belongs 96.2% (inactive); to `CCOC(=O)C1=C(N)N(c2ccccc2)C2=C(C(=O)CC(C)(C)C2)C1c1ccc([N+](=O)[O-])cc1` (stereo not drawn), 66.6% (inactive).
Turning to `Cc1cccc(Nc2nc3ccccc3nc2/C=C/c2ccc(F)cc2)c1`, the growth was 74.7% (inactive).
Regarding `Cc1cccc(NC(=O)CN2CCN(c3ncnc4c3cnn4-c3ccccc3)CC2)c1`, the growth is 67.9% (inactive).
With `Cn1cc(-c2cc3nc(-c4c[nH]c5ccc(Br)cc45)cc(N)n3n2)c2ccccc21`, the growth was -70.3% (active).
`C#CCOc1ccc(/C=N/Nc2nc(-c3cc4cc(OC)ccc4oc3=O)cs2)cc1OC`: the growth is 54.4% (inactive).
To `CC1(C)CC[C@]2(C(=O)O)CC[C@]3(C)C(=CCC4[C@@]5(C)C[C@@H](O)[C@@H]6OC(c7ccc(F)cc7)OC[C@@]6(C)C5CC[C@]43C)C2C1` (stereo partly drawn) belongs 45.5% (inactive); to `O=C(NN1C(=O)/C(=C/C=C/c2ccc([N+](=O)[O-])o2)SC1=S)c1cccc(O)c1`, -97.4% (active); to `Cc1ccc(C(=O)NN2C(=O)/C(=C/C=C/c3ccc([N+](=O)[O-])o3)SC2=S)cc1`, -92.4% (active).
Take `N/C(=N\c1nc2ccccc2s1)NC(=O)Nc1c(Cl)cccc1Cl`: the growth is 23.6% (inactive).
To `O=C(CN1C(=O)/C(=C/c2ccccc2Cl)SC1=S)N1CCOCC1` belongs 83.2% (inactive); to `CN(C)c1nc(NCCNS(=O)(=O)c2ccc(C3=Nc4c(N)nc(N)nc4NC(c4ccc(C(F)(F)F)cc4)C3)cc2)nc(Nc2ccc(F)cc2)n1` (stereo not drawn), -51% (active); to `O=C(CSc1nc2ccccc2c(=O)[nH]1)NCCN1CCCCC1`, 90.7% (inactive).
The figure for `Cn1cc(-c2nnc(N)nc2-c2c[nH]c3ccc(Br)cc23)c2cc(Br)cnc21` is 46.3% (inactive); for `O=C(O)Cn1c(O)c(/C=C2/C=c3cc4c(cc3=NC2=O)OCCO4)sc1=S` it is 94.8% (inactive).
As to `N/C(=N\c1nc2ccccc2s1)NC(=O)Nc1ccc(Cl)cc1Cl`, the growth was -49.8% (active).
Turning to `Cc1ccc(-c2nc(C#N)c(S(=O)(=O)N3CCN(S(=O)(=O)c4ccccc4)CC3)o2)cc1`, the growth was 18.5% (inactive).
Consider `COc1cccc(-c2nc(Nc3ccc(S(N)(=O)=O)cc3)c3ccccc3n2)c1`, for which the growth is 37.5% (inactive).
For `COc1ccc(/C=C/c2nc3ccccc3n3c(-c4ccc(Cl)cc4)nnc23)cc1`, the growth was 81.3% (inactive).
As to `CNS(=O)(=O)c1ccc(Nc2ccc(C(F)(F)F)cc2)c(-c2cn(C)cn2)c1`, the growth was 37.1% (inactive).
In the case of `CCS(=O)(=O)N1CCCC(C(=O)Nc2nc3ccc(NC(=O)c4ccc(F)c(OC)c4F)cc3s2)C1` (stereo not drawn), the growth was 58.2% (inactive).
Consider `C#CCOc1cc(N(CC)CC)ccc1C(C(=O)NC(C)(C)C)N(C(=O)C1CCc2cc(F)ccc2O1)c1cc(C)cc(C)c1` (stereo not drawn), for which the growth is 33.8% (inactive).
The figure for `C#CCOc1ccc(/C=N/Nc2nc(-c3ccc(Cl)cc3)cs2)cc1OC` is 54.7% (inactive).
As to `O=C(COc1ccc2c(c1)CCCC(=O)N2)NCc1ccccc1`, the growth was 86.5% (inactive).
On to `CN(C)c1nc(NCCNS(=O)(=O)c2ccc(C3=Nc4c(N)nc(N)nc4NC(c4ccccc4)C3)cc2)nc(Nc2ccc(F)cc2)n1` (stereo not drawn), for which the growth is 55.9% (inactive).
As to `CC1(C)CC[C@]2(C(=O)O)CC[C@]3(C)C(=CCC4[C@@]5(C)C[C@@H](O)[C@@H]6OC(c7ccccc7F)OC[C@@]6(C)C5CC[C@]43C)C2C1` (stereo partly drawn), the growth was 0.203% (active).
As for `Cc1cccc(-c2nc(Nc3ccc(C)c(S(N)(=O)=O)c3)c3ccccc3n2)c1`, the growth was 43% (inactive).
Consider `COC(=O)C[C@](O)(CCCC(C)(C)O)C(=O)O[C@H]1C(OC)=C[C@@]23CCCN2CCc2cc4c(cc2[C@@H]13)OCO4`, for which the growth was -18.5% (active).
To `Cn1cc(-c2cc(N)n3nc(-c4cn(C)c5ccccc45)cc3n2)c2cc(Cl)ccc21` belongs -56.2% (active); to `CC1(C)CC[C@]2(C(=O)O)CC[C@]3(C)C(=CCC4[C@@]5(C)C[C@@H](O)[C@@H]6OC(c7ccco7)OC[C@@]6(C)C5CC[C@]43C)C2C1` (stereo partly drawn), -7.05% (active).
Turning to `Cn1cc(-c2cc3nc(-c4c[nH]c5ccc(Cl)cc45)cc(N)n3n2)c2ccccc21`, the growth was -70.9% (active).
Regarding `COc1ccc(Cc2nn(CC(=O)N/N=C/c3ccc(F)cc3)c(=O)c3c(C)noc23)cc1`, the growth is 44.4% (inactive).
On to `COc1cc2nc(SCc3ccccc3)n(-c3ccc(Cl)cc3)c(=O)c2cc1OC`, for which the growth was 29.3% (inactive).
For the compound `Cc1cccc(-c2nc(Nc3cccc(S(N)(=O)=O)c3)c3ccccc3n2)c1`, the growth is 49.9% (inactive).
For the compound `COc1ccc2[nH]cc(-c3nnc(N)nc3-c3cn(C)c4ncc(Br)cc34)c2c1`, the growth is 68.5% (inactive).
To `CCN(CC)c1ccc(/C=N/Nc2nc(-c3ccc(C)cc3)cs2)c(O)c1` belongs 80.6% (inactive).
Turning to `N/C(=N\c1nc2ccccc2s1)NC(=O)Nc1ccccc1Br`, the growth was -7.53% (active).
